HMGR II inh – blocks class II HMG-CoA reductase of Enterococcus faecalis; 0.41% of 190,000 active; purified E. faecalis HMGR, NADPH absorbance 340 nm kinetic; inhibition, % at 10 µM;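 active means inhibition above a set limit, the median over all tested compounds plus 3 SD, cut at about 9.5% in these data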;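 further: enzyme runs in reverse so mevalonate oxidation gives rising NADPH absorbance; 0% = complete reaction with DMSO and 100% = background rate lacking mevalonate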
Avidin bead fluor – compound fluoresces at 488/530 nm on avidin beads. AID 1775. 0.38% of 220,000 active. fluorescence (KMESF) at 10 µM. compound fluorescence 488/530 nm, flow cytometry; hits give high values; in the data active means fluorescence above about 47
EP2 modulator – modulators of human EP2 prostaglandin E2 receptor. P43116. EP2-expressing cells, cAMP HTRF FRET, PGE2 co-stimulation. induction, % at 25 µM. 0.83% of 260,000 active. AID 940;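 active means compounds whose cAMP rise, as percent of the full-agonist control response, exceeds 60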;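 further: rat C6 glioma line stably carrying human EP2 under a CMV promoter; the protocol text gives 20 µM as final concentration; 100% = response of wells given 1 µM PGE2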
Target sequence (P43116 whole entry, looked up): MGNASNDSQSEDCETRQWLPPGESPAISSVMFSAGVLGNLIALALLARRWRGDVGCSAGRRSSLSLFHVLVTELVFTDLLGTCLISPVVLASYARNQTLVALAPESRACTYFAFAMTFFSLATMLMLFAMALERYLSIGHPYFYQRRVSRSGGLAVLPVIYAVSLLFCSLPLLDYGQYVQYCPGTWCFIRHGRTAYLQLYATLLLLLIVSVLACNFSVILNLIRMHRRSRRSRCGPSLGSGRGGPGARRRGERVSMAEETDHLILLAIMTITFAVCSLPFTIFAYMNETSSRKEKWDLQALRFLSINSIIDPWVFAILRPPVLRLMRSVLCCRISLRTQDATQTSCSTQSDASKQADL
GSH bead fluor – GSH bead compound fluorescence profile; GSH beads flow cytometry, compound fluorescence 488/530 nm; hits give high values; fluorescence (KMESF) at 10 µM; 0.25% of 190,000 active; AID 1776; in the data active means fluorescence above about 89;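 further: glutathione beads carrying GST-tagged Bcl family fusion proteins plus one bare bead set; values are compound well signal with DMSO vehicle wells as background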
PGE2 EP2 inh – EP2 receptor (human) inhibition | C6 glioma cells expressing human EP2, cAMP TR-FRET; cells stimulated with saturating PGE2 | inhibition, % at 25 µM | P43116 | 0.52% of 260,000 active;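 active means percent inhibition above 40 after rounding to a whole number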;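 further: rat C6 glioma host cells with rolipram phosphodiesterase inhibitor present; the protocol text gives 20 µM as final concentration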
* hit, by the source's call; . = not tested or not shown; ! = not active in a repeat. The list is not random: actives were taken first. Their share in the collection is about 2.1%.

SMILES | HMGR II inh | Avidin bead fluor | EP2 modulator | GSH bead fluor | PGE2 EP2 inh
O=C(Nc1ccccc1N1CCCCC1)c1ccco1 | -5 | 8 | 64* | 28 | 11
O=C=Nc1ccc(Cc2ccc(N=C=O)cc2)cc1 (tested in a mixture with another compound) | . | . | 10 | . | 45*
COc1ccccc1NC(=O)N1CCCC1C(=O)NC12CC3CC(CC(C3)C1)C2 (stereo unspecified) | -2 | 8 | 12 | 280* | 5
O=C(CCn1c(=O)oc2ccccc21)NCc1cccs1 | 13* | 7 | 17 | 15 | 13
Cc1ccc(OCC(=O)NC(=S)Nc2ccc3c4c(cccc24)CC3)cc1 | 0 | 10 | 62* | 35 | 20
COc1ccc(/C=C\c2nc(O)c([N+](=O)[O-])c(=O)[nH]2)cc1OCc1c(F)cccc1Cl | . | . | 12 | . | 8
COC(=O)c1cc(-c2ccc(C(c3c(C)[nH][nH]c3=O)c3c(C)[nH][nH]c3=O)o2)ccc1Cl | . | . | -72 | . | 40*
CC1CCc2c(sc3nc(C4CC4)n4c(SCC(=O)NCc5ccco5)nnc4c23)C1 (stereo unspecified) | . | . | 28 | . | 10
O=C(NCc1cccs1)C1CCCN1C(=O)Nc1ccccc1F (stereo unspecified) | . | . | 5 | . | 7
COc1ccc(N2C(=O)C3CCCN3C2=O)cc1 (stereo unspecified) | -2 | 65* | 11 | 17 | 13
CCC(=O)NC(Nc1ncc(C)s1)(C(=O)OC)C(F)(F)F (stereo unspecified) | -7 | 8 | 8 | 124* | 5
O[C@@H](c1cc(C(F)(F)F)nc2c(Cl)cc(Cl)cc12)[C@@H]1CCCCN1 | . | . | 14 | . | 58*
O=C1C=CC(=O)N1c1cccc(-c2ccccc2)c1 | . | 8 | -61 | . | 114*
CC(C)c1ccc(N(CC(=O)NC2CCCCC2)C(=O)c2snc(C(N)=O)c2N)cc1 | . | . | -81 | . | 13
CS(=O)(=O)N1CCN(c2ccccc2NC(=O)c2cccs2)CC1 | 0 | 47* | 14 | 10 | 8
O=C1c2ccsc2SCCN1Cc1cccc(Cl)c1 | -2 | 9 | 61* | 24 | 10
COc1ccc(/C(O)=C2/C(=O)C(=O)N(C)C2c2cccnc2)cc1OC (stereo unspecified) | . | . | 29 | . | 11
CC1(c2ccccc2NC(=O)c2cccs2)CC1 | . | . | 65* | . | 10
CCC(c1nnnn1C(C)(C)C)N(Cc1ccc(OC)cc1)Cc1cc2cc(C)ccc2[nH]c1=O (stereo unspecified) | . | . | 58 | . | 14
Cc1nc2ccccc2c2nn(CC(=O)N3CC(C)CC(C)C3)c(=O)n12 (stereo unspecified) | . | . | -89 | . | 3
CCOC(=O)c1sc(N/N=C/c2ccccc2)nc1C | 9.9* | 6 | 62* | 11 | 16
COc1ccc2[nH]c(=O)c(CN(C(=S)Nc3ccccc3OC)C3CCCC3)cc2c1 | . | . | -2 | . | 13
c1csc(CSc2nc3ccccc3s2)c1 | -4 | 7 | 38 | 276* | 6
Cc1cc(=O)oc2c3c4c(cc12)OCCN4CCC3 | -2 | 18 | -13 | 17 | 11
O=C(Nc1ccc(Cl)cc1)c1csc(-c2ccncc2)n1 | 3 | 6 | -29 | 13 | 7
SMILES | HMGR II inh | Avidin bead fluor | EP2 modulator | GSH bead fluor | PGE2 EP2 inh
CCC(C(=O)N1CCC(C(=O)c2nc3ccccc3s2)CC1)c1ccccc1 (stereo unspecified) | . | . | -3 | . | .
Cc1ccccc1NC(=S)N(CCN1CCCCCC1)Cc1cccs1 | 10* | 9 | 0 | 15 | 16
COCC(=O)N1CCCN(c2nc3c(C)cccc3cc2C#N)CC1 | -1 | 34 | -22 | 46 | 9
Cc1ccc(C(=O)N2C(=O)C(c3ccccc3)Oc3ccccc32)cc1 (stereo unspecified) | . | 7 | 87* | . | 10
O=C(Nc1ccncc1)c1ccc2c(c1)C(=O)N(C1CCCCC1)C2=O | 0 | 7 | -10 | 19 | 46*
Cn1c(-c2cccc(Br)c2)cnc1NCc1cccnc1 | 0 | 14 | 4 | 28 | 5
COC(=O)CSc1ncc(C#N)c(N)n1 | 63* | 33 | 37 | 25 | 11
CC(C)COc1ncnc2c1sc1nc3c(cc12)COC(C)(C)C3 | . | 75* | 5 | . | 8
C/C(N[O-])=C(\C)[N+]([O-])=[Fe].CC(=N\[O-])/C(C)=N/[O-].[NH2-].c1c[nH+]c[n-]1 | . | . | -9 | . | 44*
COc1cc(C2Oc3cc(C4CC(=O)c5c(O)cc(O)cc5O4)ccc3OC2CO)ccc1O (stereo unspecified) | . | . | 7 | . | 13
CN1C(=O)C2(C(C#N)=C(N)Oc3c2c(=O)oc2ccccc32)c2ccccc21 (stereo unspecified) | . | . | -15 | . | 9
C=CCOc1ccc(Cl)cc1CNC1CCCC1 | -2 | 10 | 62* | 21 | 5
O=C(Nc1cccc2ccccc12)NC1CCS(=O)(=O)C1 (stereo unspecified) | -11 | 58* | -22 | 17 | 6
O=C(CCC1CCCN(C(=O)c2cncs2)C1)NCc1ccc(F)c(F)c1 (stereo unspecified) | 0 | 220* | 8 | 13 | 5
O=C(CSc1nnns1)N1CCCc2ccccc21 | . | . | -36 | . | 15
Cc1ccc(S(=O)(=O)N2c3cc(C)ccc3OCC2C(C)(C)C)cc1 (stereo unspecified) | -4 | 24 | 62* | 14 | 15
CN(C)c1nc(SCc2ccccc2)nc(N2CCOCC2)n1 | -3 | 33 | 26 | 12 | 9
CCOC(=O)NC(=O)/C(N=Nc1cc(C)cc(C)c1)=C(\C)O | -6 | 10 | 34 | 17 | 4
Cc1ccc(C)c2[nH]c(=O)c(CN(CCc3ccccc3)C(c3nnnn3C3CCCC3)C(C)C)cc12 (stereo unspecified) | . | . | 32 | . | 14
CCOc1cc(C2C(C#N)=C(N)Oc3n[nH]c(C)c32)ccc1OC (stereo unspecified) | . | . | -37 | . | 12
O=c1cc(N2CCCCC2)c(-c2ccccc2)nn1Cc1ccc(Cl)cc1Cl | -4 | 4 | 60 | 24 | 8
O=C1NC(=O)N(c2ccc(F)cc2)C(=O)/C1=C/c1ccco1 | . | . | -120 | . | 53*
Cn1c2ccccc2c2ncn(CCN3CCOCC3)c(=O)c21 | -5 | 9 | 15 | 253* | 3
Cc1ccc(NC(=O)c2cccc(C(=O)OC(C)C)n2)c(Br)c1 | -3 | 11 | 62* | 11 | 7
COc1ccc(-c2cc(C(F)(F)F)c(C#N)c(SCC(=O)Nc3ccccc3C#N)n2)cc1 | -2 | 49* | 7 | 71 | 20
C=CCn1c(SCC)nc2sc3c(c2c1=O)CC(C)(C)OC3 | . | . | 80* | . | 7
Cn1c(SCC(=O)NCCN2C(=O)CSC2=O)nnc1-c1ccccc1 | -1 | 138* | 5 | 9 | 11
CCCc1[nH]nc2c1C(CCC)C(C#N)=C(N)O2 (stereo unspecified) | 11* | 11 | 7 | 15 | -1
